# Bioassay records as filed in PubChem BioAssay.
# Most compounds without a hit are left out; they make up all but 3.2% or so of the library.
# NadD block – inhibitors of Staphylococcus aureus NadD; purified NadD enzyme, colorimetric absorbance read-out; 360,000 compounds, 0.78% hits; inhibition, % at 20 µM; in the data active = inhibition above about 26%
# MsrA act – bovine methionine sulfoxide reductase A activation | purified bovine MsrA, absorbance read-out | activation, % at 10.6 µM | 360,000 compounds, 0.3% hits | AID 602163; in the data active = activation above about 7.5%;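 note: 0% = vehicle and 100% = reference activator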
# DSG3 Ab inh – inhibitors of pemphigus antibody binding to human desmoglein-3. P32926. 310,000 compounds, 0.48% hits. DSG3-coupled beads, scFv-anti-DSG3-GFP binding, flow cytometry; stronger effect = lower value. binding (percent of control), % at 10 µM;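 active = binding more than 3 SD below its plate's average and above zero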
# DAGLB inhibitor – blocks human DAGLB lipase activity; Q8NCG7; HEK293T DAGLB membrane lysate, EnzChek fluorogenic substrate; inhibition, % at 5.17 µM; 340,000 compounds, 0.059% hits; AID 504411; in the data active = inhibition above about 34%;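 note: 0% = enzyme with vehicle and 100% = wells lacking enzyme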
# Target sequence (Q8NCG7 whole entry, looked up): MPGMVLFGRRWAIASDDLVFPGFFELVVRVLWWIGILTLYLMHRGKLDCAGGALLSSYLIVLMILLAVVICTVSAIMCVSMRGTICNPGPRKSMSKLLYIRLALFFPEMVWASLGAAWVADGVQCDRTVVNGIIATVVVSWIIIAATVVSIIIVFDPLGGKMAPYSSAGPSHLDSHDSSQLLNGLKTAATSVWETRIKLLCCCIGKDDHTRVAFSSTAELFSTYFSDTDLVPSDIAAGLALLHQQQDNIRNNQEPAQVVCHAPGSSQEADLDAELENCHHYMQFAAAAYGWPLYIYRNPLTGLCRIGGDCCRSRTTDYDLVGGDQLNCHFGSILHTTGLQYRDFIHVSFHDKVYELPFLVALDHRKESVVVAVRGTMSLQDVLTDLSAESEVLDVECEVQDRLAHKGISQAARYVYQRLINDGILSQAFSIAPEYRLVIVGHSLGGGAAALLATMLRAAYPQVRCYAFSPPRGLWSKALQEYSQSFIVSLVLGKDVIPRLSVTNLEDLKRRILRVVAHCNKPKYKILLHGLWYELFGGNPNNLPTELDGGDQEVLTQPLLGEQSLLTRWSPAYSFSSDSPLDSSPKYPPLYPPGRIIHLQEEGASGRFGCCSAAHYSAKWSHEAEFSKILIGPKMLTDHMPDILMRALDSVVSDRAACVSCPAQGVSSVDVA
# rCAG RNA binder – molecules binding r(CAG) RNA repeats; r(CAG) RNA repeat, TO-PRO-1 dye displacement fluorescence; inhibition, % at 3 µM; 370,000 compounds, 1.3% hits; AID 651821;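 active = inhibition above the plate cutoff, the mean of all test compounds on that plate plus 3 SD, cut at about 35% in these data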;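 note: 0% = DMSO alone and 100% = 100 µM mitoxantrone as full dye displacement; higher means more dye released from RNA so lower well fluorescence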
# MsrA inh – inhibits bovine methionine sulfoxide reductase A; purified bovine MsrA, absorbance read-out; inhibition, % at 15.5 µM; 360,000 compounds, 0.75% hits; AID 651718; in the data active = inhibition above about 4.5%;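 note: 0% = vehicle wells with enzyme and 100% = reference inhibitor wells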
# An asterisk follows results filed as active; . = no result shown.
SMILES,NadD block,MsrA act,DSG3 Ab inh,DAGLB inhibitor,rCAG RNA binder,MsrA inh
O=c1c2ccccc2sn1-c1nccs1,13,17*,28*,.,5,1
CCOC(=O)[C@]12CCC=C1N(Cc1ccc3c(c1)OCO3)C(=O)[C@H](CC(=O)NCC13CC4CC(CC(C4)C1)C3)C2,3,-4,.,.,4,2
Cc1ccc(-n2c(SCC(=O)Nc3ccc(Oc4ccccc4)cc3)nnc2-c2cccc(C)c2)cc1,.,.,.,.,8,.
CC(=O)Nc1cccc(C(=O)Nc2ccccc2C(=O)O)c1,-3,-12,87,-1,6,1
CC1(C)CC(NS(=O)(=O)c2ccc3ccccc3c2)CC(C)(C)N1,-3,-13,33*,-7,9,-1
O=C(Nc1ccccc1)Nc1nc(-c2ccc(Cl)cc2)cs1,0,-4,110,-1,17,3
COc1ccc(NC(=O)CCn2c(=S)[nH]c3ccccc3c2=O)cc1OC,-8,0,63*,3,-1,0
CC(C)(C)c1ccc(-c2nnc3n2N=C(c2ccc(Cl)cc2)CS3)cc1,.,.,.,.,3,.
CCCCCC(=O)C(=O)c1ccc(O)cc1O,1,-4,98,-1,-1,4.6*
Cc1ccc(-n2c(SCC(=O)Nc3cccc4ccccc34)nnc2-c2ccccc2)cc1,.,.,.,.,4,.
O=C(NN=Cc1ccc(O)cc1)c1ccccc1NS(=O)(=O)c1cccs1,3,-3,109,3,31,3
Cc1ccc(NC(=O)CC2SC(=O)N(c3ccccc3)C2=O)cc1 (stereo not drawn),-6,-3,74,19,37*,0
CSCCC(C(=O)NC(C)(C)C)n1c(-c2cccc(NC(C)=O)c2)nc2ccccc21 (stereo not drawn),.,.,.,.,4,-1
NC(=S)N/N=C/c1ccccc1OC(=O)c1cc2ccccc2oc1=O,2,0,109,1,3,4.6*
Cc1cccc(C)c1NC(=O)C1c2ccccc2OCC(=O)N1CCc1ccccc1 (stereo not drawn),0,-11,.,.,2,1
Cc1ccc(C(=O)Nc2ccccc2C(=O)O)cc1NC(=O)COc1c(C)cccc1C,4,0,96,9,33,2
CN(Cc1ccccc1)C(=O)OCc1cn(Cc2cccc(F)c2F)nn1,.,.,.,.,-1,.
COC(=O)[C@H](C(C)C)N(Cc1cn(Cc2ccc(C)cc2)nn1)S(=O)(=O)c1ccc(F)cc1Br,.,.,.,.,1,.
Cc1ccc(-c2nn(-c3ccccc3)cc2/C=C(\C#N)C(=O)NCc2ccccc2)cc1,1,-5,109,-2,-2,0
CC(=O)C1=C(O)C(=O)OC1c1ccc(Cl)cc1 (stereo not drawn),0,-4,76*,-4,2,2
O=C(O)CN1C(=O)/C(=C\c2cc(Br)ccc2OCc2ccc(Cl)cc2Cl)SC1=S,36*,-1,109,9,.,.
O=c1[nH]sc2ccccc12,-1,13*,68,-2,-2,0
CCOc1cc(CN2CCN(c3ncccn3)CC2)ccc1OC,-5,-6,84*,-2,-10,0
N#Cc1cn(-c2ccccc2)nc1-c1ccc2c(c1)OCCO2,4,0,-0.9*,-8,-3,0
Cc1ccc(-n2cccc2/C=C2\C(=N)N3N=C(c4ccco4)SC3=NC2=O)cc1,47*,4,83,8,26,0
SMILES,NadD block,MsrA act,DSG3 Ab inh,DAGLB inhibitor,rCAG RNA binder,MsrA inh
C[C@H]1C[C@H]2[C@@H]3CCC4=CC(=O)C=C[C@]4(C)[C@@]3(F)[C@@H](O)C[C@]2(C)[C@@]1(O)C(=O)CO,-5,-4,95,1,0,0
Cc1ccc(S(=O)c2ccc([N+](=O)[O-])c3nonc23)cc1 (stereo not drawn),10,-14,101,11,63*,0
C#CCOCCOCCOCCNc1nc(N2CCN(C(=O)CCCCCCCCCCNC(=O)[C@H]([C@@H](C)CC)n3cc(CCCCN=C(N)N)nn3)CC2)nc(N2CCN(C(=O)CCCCCCCCCCNC(=O)[C@H](CO)n3cc(CCCCCN)nn3)CC2)n1,36*,6,124,2,.,.
Cc1cccc(Nc2nc(N)c(C#N)c(CC#N)c2C#N)c1,-1,-5,109,-2,11,4.6*
C[C@@H]1[C@@H](O)C[C@@]2(C[C@H](O)c3cc(F)ccc3O2)O[C@H]1c1ccccc1Cl,.,.,.,.,-1,.
c1ccc2ncccc2c1,-4,-5,77*,-4,.,.
CCN(CC)CCCN1C(=O)C(O)=C(C(=O)c2cc3cccc(OC)c3o2)C1c1ccncc1 (stereo not drawn),3,-4,96,1,4,4.8*
COc1cc(/C=C2/C(=O)NN(c3ccc(Cl)cc3)C2=O)ccc1OC(=O)c1ccco1,14,-5,100,26,76*,0
Cc1ccc(N2CCN(C(C(=O)Nc3c(C)cccc3C)c3cccc(F)c3)CC2)cc1 (stereo not drawn),.,.,.,.,1,0
COc1ccc(N2C(c3ccsc3)=Cc3cc4c(cc3C2c2c[nH]c3ccccc23)OCO4)cc1 (stereo not drawn),17,-5,.,.,22,0
O=C1c2ccccc2C(=O)N1CCCN1C(=O)c2ccccc2C1=O,3,-1,-1.0*,0,-1,0
COC(=O)[C@]12C[C@H](CC(=O)NCc3ccc(OC)c(OC)c3)C(=O)N(Cc3ccc(Cl)cc3Cl)C1=C[C@H](C(C)C)O[C@@H]2C1CC1,.,.,.,.,4,.
CC(=O)c1ccc(NC(=O)c2cn(-c3ccccc3)nc2-c2ccncc2)cc1,8,-8,69*,-2,1,1
Cc1ccc(-c2nc3ccc([N+](=O)[O-])cc3[nH]2)cc1,-9,-6,97,-2,4,2
COc1ccc(/C=C2/C(=O)N(c3ccccc3)N=C2C)cc1,-7,1,110,.,.,.
CCOC(=O)[C@]12CCCC=C1N(CCC1=CCCCC1)C(=O)[C@H](CC(=O)NCc1cccs1)C2,.,.,.,.,2,-1
Cc1[nH]c2ccccc2c1CC(=O)Nc1ccc(Nc2cccnc2)c(-c2cc(C(F)(F)F)cc(C(F)(F)F)c2)c1,.,.,.,.,6,2
Cc1onc(-c2ccccc2Cl)c1C(=O)Nc1nnc(-c2ccc(Br)cc2)s1,4,-1,115,9,46*,0
Cc1ccc(N=Nc2ccc(O)c(P(=O)(c3ccccc3)c3ccccc3)c2)cc1,34*,0,94,13,7,0
CCC(=O)N1CCCC(C)(C(=O)Nc2ccc(C)c(C)c2)C1 (stereo not drawn),-2,-1,.,.,1,-1
Cc1ccccc1C(=O)Nc1ccc(C(=O)N/N=C/c2ccc(F)cc2)cc1,-6,-2,94,4,-4,1
COc1cc(OC)c2c(O)c3c(c(-c4c5c(c(O)c6c(OC)cc(OC)cc46)CO[C@@H](C)[C@H]5O)c2c1)[C@H](O)[C@H](C)OC3,50*,1,74*,28,.,.
Cc1cc(/C=N/Nc2ccc([N+](=O)[O-])cn2)c(C)n1-c1ccccc1,31*,-2,90,5,16,2
Cc1ccc(-c2nc(Nc3ccccc3)n[nH]2)cc1,1,-9,37*,3,4,-1
